This is a sample that favours compounds with a hit; in the whole collection about 2.2% have one here.
ANO1 activ: activates or potentiates the mouse TMEM16A chloride channel; Q8BHY3; HEK293 TMEM16A/YFP-H148Q/I152L, iodide quench fluorescence; active compounds read low; B-score at 10 µM; actives 0.3% (n = 340,000);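 active means fluorescence-ratio B-score plate-corrected deviation score at least 3 library SD below zero, with starting fluorescence score within 5 deviations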;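 further: channel opened by trigger with iodide after compound preincubation; score built on the fluorescence ratio of max minus min over baseline; more negative score means more quench and so TMEM16A activation or potentiation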
TLR4 MyD88 comp: inhibitors of human TLR4-MyD88 binding | O00206+Q99836 | HeLa CL3-4 TLR4/MyD88 BLA complementation, FRET ratio | AID 861 | actives 0.18% (n = 200,000) | inhibition, % at 8.4 µM; in the data active means inhibition above about 25%;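 further: 0% = vehicle and 100% = reference inhibitor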
GRK2 inh: blocks RNA aptamer binding to human GRK2; actives 0.59% (n = 330,000); inhibition of aptamer binding, % at 10 µM; bead flow cytometry, FAM-aptamer displacement from GRK2;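 active means inhibition of aptamer binding above 40%, roughly 3 SD of noise, on plates passing a quality check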;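 further: median bead fluorescence of bound FAM aptamer so fluorescent compounds give negative values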
TLR9-MyD88 block: blocks human TLR9 binding to MyD88; Q9NR96+Q99836; CHO BLA complementation TLR9-MyD88, CCF4 FRET ratio; inhibition, % at 4.98 µM; actives 0.21% (n = 340,000);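 active means inhibition above the mean over all tested compounds plus 3 SD, cut at about 21% in these data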;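 further: 0% = DMSO only wells and 100% = clavulanate BLA inhibitor control wells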
Target sequence (Q99836 whole entry, looked up): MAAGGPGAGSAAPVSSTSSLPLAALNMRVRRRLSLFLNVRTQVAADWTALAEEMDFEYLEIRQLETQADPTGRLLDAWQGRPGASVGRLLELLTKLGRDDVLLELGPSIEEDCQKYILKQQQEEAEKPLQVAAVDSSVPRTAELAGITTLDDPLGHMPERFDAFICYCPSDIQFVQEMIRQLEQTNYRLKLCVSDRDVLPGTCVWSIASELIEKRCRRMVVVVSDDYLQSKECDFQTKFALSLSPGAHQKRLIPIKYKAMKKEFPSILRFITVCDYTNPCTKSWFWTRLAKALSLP
Target sequence (Q9NR96 whole entry, looked up): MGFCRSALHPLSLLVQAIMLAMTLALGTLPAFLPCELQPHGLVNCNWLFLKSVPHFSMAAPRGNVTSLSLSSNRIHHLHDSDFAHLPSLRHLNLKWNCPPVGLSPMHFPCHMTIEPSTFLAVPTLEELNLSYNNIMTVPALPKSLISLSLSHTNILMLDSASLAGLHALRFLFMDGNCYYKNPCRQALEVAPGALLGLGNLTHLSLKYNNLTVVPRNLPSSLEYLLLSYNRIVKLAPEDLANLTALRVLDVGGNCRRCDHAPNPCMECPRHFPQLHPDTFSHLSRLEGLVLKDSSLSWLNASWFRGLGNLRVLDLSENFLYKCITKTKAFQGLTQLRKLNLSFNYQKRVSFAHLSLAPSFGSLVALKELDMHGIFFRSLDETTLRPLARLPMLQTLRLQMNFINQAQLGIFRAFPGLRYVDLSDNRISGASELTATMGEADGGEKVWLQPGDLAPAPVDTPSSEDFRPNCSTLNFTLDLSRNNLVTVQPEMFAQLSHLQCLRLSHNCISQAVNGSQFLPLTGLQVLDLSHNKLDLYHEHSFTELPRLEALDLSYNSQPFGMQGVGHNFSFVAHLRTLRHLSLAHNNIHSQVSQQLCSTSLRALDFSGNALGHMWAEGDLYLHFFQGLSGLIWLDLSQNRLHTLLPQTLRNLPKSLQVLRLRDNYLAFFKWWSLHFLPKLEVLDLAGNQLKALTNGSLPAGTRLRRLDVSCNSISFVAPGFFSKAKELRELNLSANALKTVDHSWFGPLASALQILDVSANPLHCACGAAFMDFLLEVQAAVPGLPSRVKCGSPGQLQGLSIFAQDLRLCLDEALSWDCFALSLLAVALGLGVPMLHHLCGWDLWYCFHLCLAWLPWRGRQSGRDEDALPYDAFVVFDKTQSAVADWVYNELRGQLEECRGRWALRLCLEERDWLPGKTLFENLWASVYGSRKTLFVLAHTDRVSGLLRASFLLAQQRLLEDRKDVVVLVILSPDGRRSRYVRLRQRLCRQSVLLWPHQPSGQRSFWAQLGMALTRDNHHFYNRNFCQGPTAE
TMEM16A inh: inhibitors of mouse TMEM16A calcium-activated chloride channel | Q8BHY3 | HEK293 TMEM16A/YFP iodide influx fluorescence, ionomycin | normalized B-score (activity score, 25-100; higher = stronger inhibition) at 10 µM | actives 1.2% (n = 310,000) | AID 588511;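 active means ratio plate-corrected score three or more library SD toward inhibition, starting fluorescence score within five deviations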;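 further: score derived from kinetic fluorescence span divided by baseline fluorescence per well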
NOD2 RIPK2 PPI: inhibitors of human NOD2-RIPK2 interaction | O43353 | CHO BLA complementation NOD2-RIPK2, CCF4 ratio | inhibition, % at 4.98 µM | actives 0.38% (n = 360,000) | AID 624267; in the data active means inhibition above about 21%;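 further: 0% = vehicle only and 100% = reference blocker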
TMEM16A reconf: re-confirmation of mouse TMEM16A chloride channel inhibitors; shares compounds with TMEM16A inh; HEK293 TMEM16A/YFP-H148Q, iodide quench fluorescence; ionomycin added to raise cell calcium; inhibition, % at 10 µM; actives 39% (n = 2,300);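 active means mean duplicate percent inhibition, scaled so buffer wells are 0 and the reference blocker 100, over three buffer SD above buffer mean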
TMEM16A Ca cntr: calcium mobilization counter-screen hit for TMEM16A inhibitor series. AID 652231. shares compounds with TMEM16A inh. actives 2% (n = 2,300). TMEM16A/YFP HEK293, Fluo4 calcium mobilization. calcium response (% of ionomycin), % at 10 µM;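 active means duplicate-averaged calcium signal over 20% of the ionomycin maximum, relative to buffer baseline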;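 further: each well's signal is peak minus trough fluorescence divided by its pre-addition baseline; 0% = buffer wells and 100% = ionomycin wells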
YFP-HEK293 quench: counter-screen for TMEM16A inhibitors: effect in parental YFP-HEK293 cells; shares compounds with TMEM16A inh; iodide YFP quench, ionomycin; 2,300 tested, under 10 active; YFP ratio F(max-min)/F0 at 10 µM;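 active means yellow fluorescent protein signal ratio exceeding the buffer control mean by over 5 SD of those controls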;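 further: ratio is mean of duplicate wells from kinetic YFP trace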
ClC-1 inh: blocks the rat ClC-1 voltage-dependent chloride channel | shares compounds with TMEM16A inh | CHO ClC-1-YFP, iodide influx fluorescence quench; iodide control reads 0, buffer control 100 | ratio percent, % at 10 µM | 2,300 tested, under 10 active;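 active means duplicate-mean ratio percent above the mean of iodide-only control wells, which defines zero, plus 5 of their SD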;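 further: higher percent means stronger block of ClC-1 iodide influx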
Active calls of the source: *; i = inactive; nt = not tested or not shown.

SMILES | ANO1 activ | TLR4 MyD88 comp | GRK2 inh | TLR9-MyD88 block | TMEM16A inh | NOD2 RIPK2 PPI | TMEM16A reconf | TMEM16A Ca cntr | YFP-HEK293 quench | ClC-1 inh
O=C(O)CC(NC(=O)C12CC3CC(CC(C3)C1)C2)c1ccc2c(c1)OCO2 (centres undefined) | i | 1.5 | 1.0 | -12.4 | i | 0.9 | nt | nt | nt | nt
CC1=CC(C)(C)N(S(=O)(=O)c2ccc(C)cc2)c2ccccc21 | i | 14.0 | 6.0 | 0.9 | 100* | 0.0 | i | i | -0.935 | -15.5
Cn1c(=O)n(CC(=O)N2CCN(c3nnc(-c4ccccc4)c4ccccc34)CC2)c2ccccc21 | i | 3.6 | 3.0 | 3.7 | 25* | -14.3 | i | i | -1.05 | -7.5
COc1ccc(Cc2nc(C(=O)Nc3ccccc3)cs2)cc1 | i | -7.2 | 4.0 | -5.2 | 100* | 6.1 | 24.5%* | i | -1.06 | -15.0
COc1ccc(C2=NOC(C(=O)Nc3ccc4c(c3)OCO4)C2)cc1 (centres undefined) | i | nt | 1.0 | 3.5 | i | 0.5 | nt | nt | nt | nt
Cc1ccc(S(=O)(=O)Nc2ccc(Cl)cc2C(=O)c2ccccc2)cc1 | i | -1.7 | 0.0 | -6.3 | 25* | -9.4 | i | i | -0.856 | -6.0
COc1ccc(C)cc1N(CC(=O)O)S(=O)(=O)c1ccc(C)cc1 | i | -4.9 | 0.0 | 2.9 | i | -4.0 | i | i | -0.632 | -5.5
C/C(=N\N(c1ccccc1)c1ccccc1)c1ccco1 | i | 12.5 | 0.0 | 7.8 | i | 1.6 | nt | nt | nt | nt
CCOc1ccccc1NC(=O)Nc1c(C)n(-c2ccccc2)c(=O)n1C | i | 2.1 | 0.0 | -6.2 | 100* | -6.5 | i | i | -0.809 | -1.0
O=C(Cc1ccc(Cl)cc1)Nc1ccncc1 | i | -3.2 | 2.0 | 6.3 | 25* | 7.0 | i | i | -0.841 | -14.5
Cc1ccccc1NC(=O)CCCCCN1C(=O)[C@@H]2Cc3ccccc3CN2C1=O | i | nt | 2.0 | -0.6 | i | 2.8 | nt | nt | nt | nt
Oc1[nH]c2ccccc2c1N=Nc1ccccc1 | i | nt | 1.0 | 1.2 | i | 7.5 | i | i | -0.969 | 13.5
CCn1c(SCC(=O)Nc2nc(-c3ccccc3)cs2)nnc1-c1ccccc1O | i | 1.4 | 0.0 | -9.3 | 100* | -2.5 | 36.5%* | i | -0.828 | -3.0
CCOc1ccc(C(=O)NCC(C)NC(=O)c2ccc(OCC)cc2)cc1 (centres undefined) | i | nt | 0.0 | -1.3 | 25* | 10.2 | i | i | -0.789 | -11.0
Cc1ccc(OCCn2c(=S)[nH]c3ccccc32)c(C(C)C)c1 | i | nt | 4.0 | 1.9 | 25* | -1.9 | i | i | -1.37 | -5.5
O=C(O)c1ccc(CN2C[C@@H](CO)O[C@@H](n3cnc4c(NCc5ccco5)ncnc43)C2)cc1 | nt | nt | nt | nt | nt | -8.9 | nt | nt | nt | nt
CC(C)CNC(=S)N1CCC(c2nc(-c3ccc(F)cc3)no2)CC1 | i | -4.2 | 5.0 | 6.8 | 100* | 8.2 | i | i | -1.01 | -12.0
N#Cc1nc(Cc2cccc3ccccc23)oc1NCc1ccc(F)cc1 | i | -9.5 | 2.0 | -4.9 | 100* | -0.1 | i | i | -0.908 | 3.0
C[C@H](O)[C@@H]1CN2CCc3c([nH]c4ccccc34)[C@@H]2C[C@@H]1N(C)C(=S)Nc1ccc(C#N)cc1 | nt | nt | nt | nt | nt | -1.2 | nt | nt | nt | nt
CC(C)n1nnnc1C1c2ccccc2C(=O)N1C1CC1 (centres undefined) | nt | nt | nt | nt | nt | -1.7 | nt | nt | nt | nt
O=C(Nc1ccc(Cl)cc1-c1nc2ccccc2s1)c1ccco1 | i | 4.2 | 0.0 | 14.0 | i | -3.2 | i | i | -0.925 | 5.5
COc1ccc(CN(C)C(=O)c2cccc(Oc3ccccc3)c2)c(OC)c1OC | i | nt | 2.0 | -6.8 | 25* | -4.3 | 32.0%* | i | -1.15 | -13.0
NS(=O)(=O)c1ccc2c(c1)C1C=CCC1C(C1CC=CCC1)N2 (centres undefined) | i | 1.1 | 1.0 | 1.1 | 100* | 2.4 | i | i | -0.834 | -7.0
COc1ccccc1CN1CC(C(=O)NCc2cccc(Cl)c2)CCC1=O (centres undefined) | i | nt | 0.0 | 4.6 | i | 1.9 | nt | nt | nt | nt
CCN(Cc1ccccc1)C(=O)CCS(=O)(=O)c1ccc2c(c1)NC(=O)CO2 | i | nt | 1.0 | -4.2 | i | -7.9 | nt | nt | nt | nt
SMILES | ANO1 activ | TLR4 MyD88 comp | GRK2 inh | TLR9-MyD88 block | TMEM16A inh | NOD2 RIPK2 PPI | TMEM16A reconf | TMEM16A Ca cntr | YFP-HEK293 quench | ClC-1 inh
O=C(/C=C/[C@H]1O[C@@H](n2cnc3c(NC(=O)c4ccccc4)ncnc32)[C@H](O)[C@@H]1O)NCCc1ccc(F)cc1 | nt | nt | nt | nt | nt | 1.5 | nt | nt | nt | nt
CCCCN(C)C(=O)c1sc(=O)n(Cc2c(C)cccc2C)c1C | nt | nt | nt | nt | nt | 1.1 | nt | nt | nt | nt
Fc1ccc(NC(=S)Nc2cccnc2)cc1Cl | i | -5.5 | 2.0 | 7.0 | 25* | 7.5 | i | i | -0.812 | -10.5
C/C(=C\C(=O)c1ccc(F)cc1)NCc1ccc2c(c1)OCO2 | -51.5* | 5.5 | 1.0 | -0.5 | 100* | 2.3 | i | i | -1.17 | -17.5
O=C(COC(=O)Cc1ccc(Cl)cc1)NCc1cccs1 | i | nt | 0.0 | -4.9 | nt | 0.9 | nt | nt | nt | nt
COC(=O)c1ccc(Oc2ccc(S(=O)(=O)N3CCCCC3)cc2N)cc1 | i | nt | 2.0 | -11.3 | i | -4.3 | nt | nt | nt | nt
CCOc1ccccc1N(CC(=O)NC(C)(C)C)C(=O)CCC(=O)Nc1nccs1 | i | nt | 0.0 | -100.8 | i | -11.7 | nt | nt | nt | nt
Cc1ccc(-c2csc(NC(=O)CSC3=NCCS3)n2)cc1 | i | 4.4 | 1.0 | -10.6 | 100* | 1.9 | 51.0%* | i | -0.901 | -14.0
COc1ccccc1OCC(=O)NNc1c2ccccc2nc2ccccc12 | i | nt | 2.0 | 2.9 | 25* | -3.8 | 17.0%* | i | -1.02 | -4.5
Nc1c(C(=O)N2CCCCC2)sc2nc3c(cc12)CCCC3 | i | nt | 2.0 | -0.4 | i | -2.9 | nt | nt | nt | nt
CN(C)S(=O)(=O)c1ccc(Cl)c(C(=O)NC2CCCCCCC2)c1 | i | nt | 1.0 | -6.8 | i | -13.2 | nt | nt | nt | nt
CCSc1nnc(NC(=O)Cc2ccc(OC)c(OC)c2)s1 | i | 5.4 | 1.0 | -12.6 | 100* | 0.2 | i | i | -0.865 | -13.0

Screens as filed in PubChem BioAssay.
